Assay results as given in PubChem BioAssay (EPA / NIEHS).
Values joined by “and” are separate entries in the source; they are usually repeats but may differ in a detail not shown here. Equal entries are not always repeated. More than one record can exist for a structure, and the calls need not agree. Active and inactive are the calls of the source. How the source made its calls: active means hit-call score of the fitted dose curve at least 0.9, where 1 is the maximum; inactive means score below 0.9.

Columns and labels:
[1] = read-out: Monocyte Chemoattractant Protein-1 (MCP1), CCL2 (gene 6347); assay: BSK_BF4T_MCP1: BioMAP Diversity Plus: BF4T Assay for Monocyte Chemoattractant Protein-1 (MCP1) Biomarker Activity (AID 2284259); conditions: primary human bronchial epithelial cells with fibroblasts
In short: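 Co-culture of bronchial epithelial cells and dermal fibroblasts dosed with chemical; MCP-1 measured by ELISA 24 h later. Activity fitted in positive direction versus DMSO; cytotoxicity checked by SRB staining in parallel cultures.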

[2] = read-out: Intercellular Adhesion Molecule 1 (ICAM1), ICAM1 (gene 3383); assay: BSK_BF4T_ICAM1: BioMAP Diversity Plus: BF4T Assay for Intercellular Adhesion Molecule 1 (ICAM1) Biomarker Activity (AID 2284260); conditions: primary human bronchial epithelial cells with fibroblasts
In short: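 Co-culture of human bronchial epithelial cells and dermal fibroblasts exposed 24 h to chemical; cell-surface ICAM-1 quantified by ELISA. Parallel SRB total-protein staining assessed cytotoxicity; activity fitted relative to DMSO.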

[3] = read-out: Interleukin-8 (IL8), CXCL8 (gene 3576); assay: BSK_MyoF_IL8: BioMAP Diversity Plus: MyoF Assay for Interleukin-8 (IL8) Biomarker Activity (AID 2284261); conditions: primary human lung fibroblasts
In short: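 IL-8 levels were measured by ELISA in human lung fibroblasts harvested 24 h after compound addition. Responses were analysed as gain of signal over the DMSO baseline.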

CD90, THY1 (gene 7070) = assay: BSK_BF4T_CD90: BioMAP Diversity Plus: BF4T Assay for CD90 Biomarker Activity (AID 2284262); conditions: primary human bronchial epithelial cells with fibroblasts
In short: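 Co-culture of human bronchial epithelial cells and dermal fibroblasts, 24 h compound exposure. Cell-surface CD90 measured by ELISA relative to DMSO; parallel SRB total-protein staining for cytotoxicity.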

[4] = read-out: Interleukin-8 (IL8), CXCL8 (gene 3576); assay: BSK_BF4T_IL8: BioMAP Diversity Plus: BF4T Assay for Interleukin-8 (IL8) Biomarker Activity (AID 2284263); conditions: primary human bronchial epithelial cells with fibroblasts
In short: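 Human bronchial epithelial cells with dermal fibroblasts co-culture; IL-8 measured by ELISA 24 hours after dosing, fitted vs DMSO. Cytotoxicity tracked in parallel cultures by SRB total-protein staining.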

KRT18 (gene 3875) = assay: BSK_BF4T_Keratin818: BioMAP Diversity Plus: BF4T Assay for Keratin 818 Biomarker Activity (AID 2284266); conditions: primary human bronchial epithelial cells with fibroblasts
In short: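 Co-culture of human bronchial epithelial cells and dermal fibroblasts, chemical exposure 24 h. Keratin 8/18 measured by ELISA; positive-direction fit vs DMSO. SRB total protein run in parallel cultures for cytotoxicity.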

[5] = BSK_MyoF_SRB: Viability Assessment in the BioMAP Diversity Plus: MyoF Assay (AID 2284267); conditions: primary human lung fibroblasts;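 further: total protein by SRB absorbance in parallel cultures as cytotoxicity measure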
In short: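 Human lung fibroblasts, 24 h after chemical dosing; total protein measured by 0.1% sulforhodamine B staining after 10% TCA fixation, read at 560 nm, fitted relative to DMSO baseline.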

[6] = read-out: Matrix Metallopeptidase 1 (MMP1), MMP1 (gene 4312); assay: BSK_MyoF_MMP1: BioMAP Diversity Plus: MyoF Assay for Matrix Metallopeptidase 1 (MMP1) Biomarker Activity (AID 2284268); conditions: primary human lung fibroblasts
In short: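 Lung fibroblast cultures were dosed with test chemicals and, after 24 h, MMP1 levels were measured by ELISA; responses were referenced to DMSO and analysed for increases.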

[7] = read-out: TIMP metallopeptidase inhibitor 1 (TIMP1), TIMP1 (gene 7076); assay: BSK_MyoF_TIMP1: BioMAP Diversity Plus: MyoF Assay for TIMP metallopeptidase inhibitor 1 (TIMP1) Biomarker Activity (AID 2284269); conditions: primary human lung fibroblasts
In short: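 Primary human lung fibroblasts, MyoF multiplex system; chemical exposure 24 h; TIMP-1 by ELISA; positive fitting direction vs DMSO control.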

[8] = read-out: Matrix Metallopeptidase 1 (MMP1), MMP1 (gene 4312); assay: BSK_BF4T_MMP1: BioMAP Diversity Plus: BF4T Assay for Matrix Metallopeptidase 1 (MMP1) Biomarker Activity (AID 2284270); conditions: primary human bronchial epithelial cells with fibroblasts
In short: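 Co-culture of human bronchial epithelial cells and dermal fibroblasts; MMP-1 levels measured by ELISA 24 hours after chemical dosing, relative to DMSO. Cytotoxicity checked in parallel cultures by SRB total-protein staining.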

[9] = read-out: Matrix Metallopeptidase 3 (MMP3), MMP3 (gene 4314); assay: BSK_BF4T_MMP3: BioMAP Diversity Plus: BF4T Assay for Matrix Metallopeptidase 3 (MMP3) Biomarker Activity (AID 2284271); conditions: primary human bronchial epithelial cells with fibroblasts
In short: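 Co-culture of human bronchial epithelial cells and dermal fibroblasts dosed 24 h; MMP-3 measured by ELISA, positive-direction fit versus DMSO. Cytotoxicity tracked by SRB total-protein staining (560 nm) in parallel cultures.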

[10] = read-out: Tissue plasminogen activator (tPA), PLAT (gene 5327); assay: BSK_BF4T_tPA: BioMAP Diversity Plus: BF4T Assay for Tissue plasminogen activator (tPA) Biomarker Activity (AID 2284272); conditions: primary human bronchial epithelial cells with fibroblasts
In short: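 tPA level quantified by ELISA at 24 h post-treatment in bronchial epithelial/dermal fibroblast co-cultures, gain of signal scored against DMSO baseline. Parallel cultures stained with 0.1% SRB (560 nm) to flag overt cytotoxicity.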

[11] = read-out: Plasminogen Activator Inhibitor-1 (PAI1), SERPINE1 (gene 5054); assay: BSK_BF4T_PAI1: BioMAP Diversity Plus: BF4T Assay for Plasminogen Activator Inhibitor-1 (PAI1) Biomarker Activity (AID 2284273); conditions: primary human bronchial epithelial cells with fibroblasts
In short: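 Co-culture of human bronchial epithelial cells and dermal fibroblasts exposed to compound for 24 h. PAI-1 measured by ELISA; activity fitted in positive direction versus DMSO. Parallel SRB staining assessed overt cytotoxicity.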

[12] = BSK_BF4T_SRB: Viability Assessment in the BioMAP Diversity Plus: BF4T Assay (AID 2284274); conditions: primary human bronchial epithelial cells with fibroblasts;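 on AC50: total cell protein by sulforhodamine B staining as a cytotoxicity measure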
In short: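 Co-culture of human bronchial epithelial cells and dermal fibroblasts (BioMAP BF4T) exposed 24 h. Total protein by sulforhodamine B staining (0.1% SRB after 10% TCA fixation, 560 nm) in parallel cultures; fitted vs DMSO.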

[13] = read-out: urokinase Plasminogen Activator (uPA), PLAU (gene 5328); assay: BSK_BF4T_uPA: BioMAP Diversity Plus: BF4T Assay for urokinase Plasminogen Activator (uPA) Biomarker Activity (AID 2284275); conditions: primary human bronchial epithelial cells with fibroblasts
In short: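 Co-culture of human bronchial epithelial cells and dermal fibroblasts; uPA quantified by ELISA 24 hours after dosing, fitted relative to DMSO. Parallel SRB total-protein staining assessed overt cytotoxicity.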

[14] = read-out: Matrix Metallopeptidase 9 (MMP9), MMP9 (gene 4318); assay: BSK_BF4T_MMP9: BioMAP Diversity Plus: BF4T Assay for Matrix Metallopeptidase 9 (MMP9) Biomarker Activity (AID 2284276); conditions: primary human bronchial epithelial cells with fibroblasts
In short: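 Co-culture of human bronchial epithelial cells and dermal fibroblasts dosed for 24 h; MMP-9 quantified by ELISA and fitted upward versus DMSO. Cytotoxicity monitored in parallel cultures by SRB total-protein staining at the biomarker time point.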

[15] = read-out: Interleukin-8 (IL8), CXCL8 (gene 3576); assay: BSK_IMphg_IL8: BioMAP Diversity Plus: IMphg Assay for Interleukin-8 (IL8) Biomarker Activity (AID 2284277); conditions: primary human endothelial cells with macrophages
In short: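 Co-culture of human venular endothelial cells and macrophages exposed to chemicals for 24 h; IL-8 quantified by ELISA and compared against the DMSO baseline, with SRB total-protein staining in parallel cultures for cytotoxicity.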

[16] = read-out: Intercellular Adhesion Molecule 1 (ICAM1), ICAM1 (gene 3383); assay: BSK_BE3C_ICAM1: BioMAP Diversity Plus: BE3C Assay for Intercellular Adhesion Molecule 1 (ICAM1) Biomarker Activity (AID 2284278); conditions: primary human bronchial epithelial cells
In short: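 Primary human bronchial epithelial cells in BE3C system, 24 h after chemical dosing; cell-surface ICAM-1 measured by ELISA relative to DMSO. Parallel SRB staining (0.1% SRB after 10% TCA fixation, read at 560 nm) assessed cytotoxicity.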

[17] = read-out: Interleukin-1 alpha (IL1a), IL1A (gene 3552); assay: BSK_BF4T_IL1a: BioMAP Diversity Plus: BF4T Assay for Interleukin-1 alpha (IL1a) Biomarker Activity (AID 2284264); conditions: primary human bronchial epithelial cells with fibroblasts
In short: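 Human bronchial epithelial cells co-cultured with dermal fibroblasts, dosed and read at 24 h. Secreted/surface IL-1α quantified by ELISA; gain-of-signal fitted relative to DMSO baseline. Parallel SRB total-protein staining tracked cytotoxicity.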

Decorin, DCN (gene 1634) = assay: BSK_MyoF_Decorin: BioMAP Diversity Plus: MyoF Assay for Decorin Biomarker Activity (AID 2284265); conditions: primary human lung fibroblasts
In short: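 Compound is added to lung fibroblast cultures; cells incubate 24 h; decorin is then measured by ELISA; the response is analysed upward against DMSO controls.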

Measured: AC50

O=C(O)C(F)(F)C(F)(F)C(F)(F)C(=O)O
not listed: [17] | Decorin, DCN (gene 1634)
inactive: all other assays above

OCCCC(F)(F)C(F)(F)C(F)(F)C(F)(F)C(F)(F)C(F)(F)C(F)(F)C(F)(F)F
inactive: [6] | [15]
active: [1] 21.6 µM and 18 µM | [2] 23.2 µM and 34.2 µM | [3] 11.9 µM and 9.9 µM | CD90, THY1 (gene 7070) 20.6 µM and 19.2 µM | [4] 47.9 µM and 24.3 µM | [5] 12.9 µM and 12.4 µM | [6] 16.3 µM | [7] 14.5 µM and 13.7 µM | [8] 49 µM and 45.1 µM | [9] 40.1 µM and 40.6 µM | [10] 22.1 µM and 21 µM | [11] 20.7 µM and 30 µM | [12] 31.6 µM and 29.4 µM | [13] 22.5 µM and 19.4 µM | [14] 30 µM and 17.2 µM | [16] 47 µM and 47.6 µM

OCC(F)(F)C(F)(F)C(F)(F)C(F)(F)C(F)(F)C(F)(F)C(F)(F)C(F)(F)CO
active: [1] 16.7 µM and 9.07 µM | [2] 16.4 µM and 12.2 µM | [5] 47.2 µM | [6] 49.5 µM | [9] 19.3 µM | [10] 9.85 µM and 12.6 µM | [11] 15.1 µM and 13.6 µM | [12] 26.2 µM and 30 µM | [14] 27.6 µM and 23.7 µM | [15] 48.8 µM and 48.9 µM | [16] 44.7 µM and 40.3 µM
inactive: [3] | CD90, THY1 (gene 7070) | [4] | [5] | [6] | [7] | [8] | [9] | [13]

C[Si](Cl)(Cl)CCC(F)(F)C(F)(F)C(F)(F)C(F)(F)C(F)(F)C(F)(F)F
not listed: KRT18 (gene 3875)
inactive: all other assays above

O=C(Cl)C(F)(F)C(F)(F)C(F)(F)C(F)(F)C(F)(F)C(F)(F)C(F)(F)F
inactive: [1] | [2] | [3] | CD90, THY1 (gene 7070) | [4] | Decorin, DCN (gene 1634) | [5] | [6] | [7] | [8] | [9] | [10] | [11] | [12] | [13] | [14] | [16]
active: [8] 19.9 µM | [13] 21.6 µM | [14] 18.7 µM | [15] 30 µM and 36.9 µM
